D1 ag – activates the human D1 dopamine receptor. HEK293 T-REx D1 cells, calcium flux, agonist mode. activation, % at 2 µM. 1% of 360,000 active
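Inducible HEK293 T-REx D1 cells, force-coupled to calcium signalling, were plated at 4000 cells/well with tetracycline and held overnight at 30 C. After no-wash calcium dye loading, compound-evoked calcium rise over 180 s flagged agonists.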
D1 PAM – human D1 dopamine receptor positive modulation. HEK293 TREx D1 cells, calcium flux, dopamine EC20 potentiation. potentiation, % at 10 µM. 0.036% of 360,000 active. AID 504651; in the data active = potentiation above about 30%
D1 antagonist – blocks dopamine activation of the human D1 receptor; P21728; HEK293 TREx D1 cells, calcium flux, dopamine EC80; active compounds read low; activity change, negative = inhibition, % at 10 µM; 3.2% of 360,000 active; AID 504652; in the data active = activity change below about -30%
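HEK293 T-REx cells expressing inducible, force-coupled D1 receptor; no-wash Ca dye, 30–90 min RT. Cmpd → 180 s read at 1 Hz → EC80 DA → 180 s read.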
TRHR PAM – TRH receptor (human) allosteric enhancement; enhancement, % at 2 µM; AID 493056; TRHR cells, fluo-8 calcium fluorescence, EC20 TRH enhancement; 0.66% of 360,000 active; in the data active = enhancement above about 30%
Target sequence (P34981 whole entry, looked up): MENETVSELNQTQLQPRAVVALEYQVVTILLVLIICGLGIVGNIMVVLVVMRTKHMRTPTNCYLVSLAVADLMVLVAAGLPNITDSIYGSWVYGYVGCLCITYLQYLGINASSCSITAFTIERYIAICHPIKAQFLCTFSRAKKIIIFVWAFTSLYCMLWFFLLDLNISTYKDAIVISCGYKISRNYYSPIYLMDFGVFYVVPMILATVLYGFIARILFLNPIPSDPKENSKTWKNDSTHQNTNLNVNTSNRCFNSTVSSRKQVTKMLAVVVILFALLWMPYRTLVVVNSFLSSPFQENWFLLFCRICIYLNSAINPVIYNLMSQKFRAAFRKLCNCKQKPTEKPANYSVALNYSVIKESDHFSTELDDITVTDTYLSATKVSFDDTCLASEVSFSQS
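Enhancer read-out: after compound pinning and an initial kinetic agonist-mode read, an EC20 of TRH (10 nM final) was injected and fluo-8 calcium signal (Ex 480/Em 530) followed at 1 s/cycle for 100 cycles in TRHR-expressing cells.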
TRHR agonist – activates the human TRH receptor; 0.18% of 360,000 active; AID 493084; P34981; TRHR cells, calcium flux fluo-8, FDSS agonist mode; activation, % at 2 µM
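Read-out: compound-evoked intracellular calcium rise in TRHR cells, fluo-8 dye, kinetic FDSS fluorescence at 1 s/cycle following a 10-cycle baseline. Cells cultured overnight before dye loading (30 min–1.5 h, RT).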
Each line names hits and unclear results; the compound was inactive in the other large screens. An excerpt weighted towards active compounds, which were near 4.7% of everything screened. Rule as the data show it, unless noted: active = activation above about 30%; inactive = the rest.

COc1ccc(CCNC(=O)c2ccc(Cn3c(=O)[nH]c4cc(OC)c(OC)cc4c3=O)cc2)cc1OC	D1 antagonist -35.5
CCCc1nnc(NC(=O)CCC(=O)NCc2ccccc2)s1	none
CCN1CCN(C(=O)CCS(=O)(=O)c2cc3c(cc2Cl)NC(=O)CO3)CC1	none
CCOc1cccc(Oc2ncccc2C(=O)/C(C#N)=C/N(C)C)c1	D1 antagonist -38
CCN1CCN(S(=O)(=O)c2ccc(Cl)c(C(=O)Nc3cc(Cl)ccc3N3CCOCC3)c2)CC1	D1 antagonist -40
O=C(Cc1ccccc1)Nc1c(C(=O)N2CCN(c3ccc(F)cc3)CC2)oc2ccccc12	D1 antagonist -43.0
COC(=O)c1ccc(COC(=O)c2cccn2C)o1	none
C=CCn1c(N)c(C(=O)OC(C)(C)C)c2nc3ccccc3nc21	none
CC(=O)NC1C(Oc2cccc(C)c2)OC2COC(c3ccco3)OC2C1O (configuration not stated)	D1 antagonist -39
Fc1ccc(F)c(Nc2c3c(nc4ccc(Cl)cc24)CCC3)c1	TRHR PAM 43
CN(C)CCOc1ccc2c(c1)Sc1ccccc1CC2=O	D1 antagonist -30
CCCCn1c(C)cc2c(c1=O)C1O[C@](c3ccsc3)(Cc3ccccc31)O2	TRHR PAM 33
Cn1cccc1/C=N\NC(=O)C1COc2ccc(C(C)(C)C)cc2O1 (configuration not stated)	none
CCc1ccc(S(=O)(=O)c2nnn3c2nc(Nc2cccc(C)c2C)c2sccc23)cc1	none
Cc1ccc(Cl)cc1NC(=O)CNC(=O)N1CC(=O)Nc2ccccc21	none
CS(=O)(=O)c1ccc2nc(NC(=O)c3ccc(=O)[nH]c3)sc2c1	none
COc1ccc(/C=C(/C#N)c2nc(-c3ccc(-c4ccccc4)cc3)cs2)cc1	none
CC1CCCC(NC(=S)Nc2ccc(SC(F)F)cc2)C1C (configuration not stated)	D1 antagonist -43.9
Cc1ccc(C)c(NC(=O)CCCN2C(=O)COc3ccc(C)cc32)c1	none
Cc1ccccc1-c1nc2c(c(SCc3cccc(Cl)c3)n1)Cc1c(CO)cnc(C)c1O2	none
CCOC(=O)NC1c2ccccc2Oc2ccccc21	D1 antagonist -33.2
O=C(COC(=O)c1n[nH]c2ccccc12)NCCc1ccc(Cl)cc1	D1 antagonist -30.4 (no result: D1 PAM)
COC(=O)c1cc(NC(=O)Nc2cc(OC)ccc2OC)cc(C(=O)OC)c1	none
CCOc1cc(C2c3c(n[nH]c3C)C(=O)N2c2ccc(C)cc2)ccc1O (configuration not stated)	D1 antagonist -78
O=C(CSc1nnc(CNC(=O)c2cccs2)o1)Nc1ccc2c(c1)OCO2	D1 antagonist -36
CCCN1CN=C(Nc2nc3ccccc3o2)NC1	none
CC(C)N1CC2=C(OC(N)=C(C#N)C2c2cccnc2)/C(=C/c2cccnc2)C1 (configuration not stated)	TRHR PAM 34
COc1ccccc1N1CCN(C(=O)C(=O)c2c[nH]c3ccccc23)CC1	D1 antagonist -30
COc1ccc(NC(=O)c2sc3nc(Cc4ccccc4)cc(C(F)(F)F)c3c2N)cc1OC	TRHR PAM 31.9
CCOC(=O)C1CCCN(C(=O)COc2ccccc2O)C1 (configuration not stated)	none
CCCN(Cc1ccccc1)C(=S)Nc1cccc(C(F)(F)F)c1	D1 antagonist -31.6
CC1C(=O)N2CCCc3cc(S(=O)(=O)Nc4ccc(Br)cc4F)cc1c32 (configuration not stated)	D1 antagonist -30
Cc1cccc(S(=O)(=O)c2cn(C)c3cc(N4CCN(c5ccccc5)CC4)c(F)cc3c2=O)c1	TRHR PAM 32
CCOC(=O)c1cnc2c(C)cc(C)cc2c1Nc1ccccc1OCC	none
CC1=C(C(=O)Nc2cc(Cl)ccc2C)C(c2cccs2)n2ncnc2N1 (configuration not stated)	none
Cc1ccc(Cn2ccc(=O)c(OCc3c(Cl)cccc3Cl)c2C)cc1	TRHR PAM 39.2
Cc1cc(=O)n(Cc2ccc(F)cc2Cl)c2c1c(C)nn2C	none
CCN(CCCNC(=O)CN1N=C(c2ccc(OC)cc2)CCC1=O)c1cccc(C)c1	D1 antagonist -40
CCCc1cc(=O)n2[nH]c(NCc3ccccc3Cl)nc2n1	none
Cc1oc2c(c1C(=O)NCc1cccc(Br)c1)C1=NCCN1C=N2	none
COc1ccc(N2CC(NC(=O)/C=C\c3ccccc3)CC2=O)cc1 (configuration not stated)	none (no result: D1 antagonist)
CCc1ccccc1N(C)C(=O)c1cn(-c2cccc(OC)c2)c(=O)c2ccccc12	none
O=C(NCc1ccccc1)c1c(Cl)nc(Cl)c(Cl)c1Cl	D1 antagonist -42.5
Cc1ccc(SCc2cc(-c3ccc(Cl)cc3)no2)cc1	D1 ag 36
COc1cc(C2c3c(n[nH]c3C)C(=O)N2c2ccc(C)cc2)ccc1O (configuration not stated)	none
COc1cc2c(=O)n(CC3CCCO3)c(=O)n(CC(=O)Nc3cccc(Cl)c3)c2cc1OC (configuration not stated)	D1 antagonist -44
CSc1nnc(-c2sccc2-n2cccc2)o1	none
CC1(c2ccccc2)CC(C)(C)N2C(=O)Cc3cccc1c32 (configuration not stated)	none
CCN1CCN(C(c2ccccc2Cl)c2sc3nc(-c4ccco4)nn3c2O)CC1 (configuration not stated)	none (no result: D1 antagonist)
CCN(CC(=O)NCc1cccs1)C(=O)C1CC(=O)N(c2ccc(OC)cc2OC)C1 (configuration not stated)	D1 antagonist -33.9
Cc1ccc(N(C)S(=O)(=O)c2ccc3[nH]c4c(c3c2)CCCC4)cc1	none
COc1ccccc1N1CCN(S(=O)(=O)c2ccc(-c3coc(C)n3)cc2)CC1	none
Cc1ccsc1C(=O)Nc1ccc(OCc2ccccc2)cc1	none
COc1ccc(-c2noc(-c3ccc(N4CCC(C)CC4)c([N+](=O)[O-])c3)n2)cc1OC	D1 antagonist -42
CCC(C)NC(=O)c1[nH]c2cc(OC)ccc2c1Sc1ccc(C)cc1 (configuration not stated)	none
COc1ccc(/C=C2\N=C(C)N(c3ccc4ccccc4c3)C2=O)cc1OC	D1 antagonist -43.4
CCOc1ccc(CNC(=O)C2CCCN(S(=O)(=O)N(C)c3ccc(F)cc3)C2)cc1OC (configuration not stated)	D1 ag 34.5
O=C(COc1ccc(F)cc1)Nc1ccc(S(=O)(=O)N(Cc2ccccc2)c2ccccc2)cc1	none
Cc1ccc(CC2CC(=O)N(CC(=O)O)C2=O)cc1 (configuration not stated)	none
Cc1ccc(-n2c(=S)[nH]c3[nH]ncc3c2=O)cc1	D1 antagonist -31
COc1ccccc1N1CC(C)(C)C(=O)N(C(=O)c2ccc(Cl)cc2)C1=S	none
CCOc1cc(CNC(=O)C2CCN(c3nc4ccccc4[nH]3)CC2)cc(OCC)c1OCC	none
